Test results taken from PubChem BioAssay (Tox21).
Results filed as inconclusive are left out. Calls of active or inactive are those of the source. Unless noted, calls come from the whole dose curve; as a rule, active = well fitted curve in the direction sought with a large enough effect in the repeat runs; inconclusive = weak or mixed curves; inactive = no such curve, though single readings can be large; an effect the other way counts as inactive or inconclusive.

Tests used:
[1] = qHTS assay for small molecule agonists of the p53 signaling pathway (AID 651631; calls by dose curve; note: nearly all actives have a fitted effect of over 15% in size); conditions: HCT-116 p53RE-bla reporter, beta-lactamase FRET ratio, 16 h; series mostly up to 73.3 µM
In short: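 Readout was fluorescence from the LiveBLAzer FRET substrate, applied for 2 h at room temperature after 16 h compound exposure at 37 °C. Cells were the p53RE-bla HCT-116 line, with beta-lactamase driven by p53 response elements.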

[2] = qHTS assay for small molecules that induce genotoxicity in human embryonic kidney cells expressing luciferase-tagged ATAD5 (AID 651632); conditions: HEK293T ATAD5-luciferase induction, 16 h; series mostly up to 83.3 µM; note: nearly all actives have a fitted effect of over 15% in size
In short: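 HEK293T cells carrying a luciferase reporter tagged to ATAD5 were exposed to compound or DMSO vehicle for 16 hr at 37C, 5% CO2. Amplite was added, and after 30 min at room temperature luciferase activity was read as a marker of ATAD5 induction.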

[3] = qHTS assay for small molecules that induce genotoxicity in human embryonic kidney cells expressing luciferase-tagged ATAD5 - cell viability (AID 651634; calls by dose curve; note: nearly all actives have a fitted effect of over 25% in size); conditions: HEK293T ATAD5-luc cells viability, CellTiter-Fluor, 15.5 h; series mostly up to 83.3 µM
In short: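 HEK293T cells expressing luciferase-tagged ATAD5 were exposed to compound or DMSO for 15.5 hr at 37C, 5% CO2. Viability was then read as live-cell protease activity by CellTiter-Fluor fluorescence after 30 min at 37C.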

[4] = qHTS assay for small molecule disruptors of the mitochondrial membrane potential - cell viability (AID 720634; calls by dose curve;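 note: human HepG2 liver cancer cells; nearly all actives have a fitted effect of over 20% in size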); conditions: HepG2 viability, ATP luminescence (CellTiter-Glo), 1 h; series mostly up to 83.2 µM
In short: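 HepG2 cells seeded overnight at 37 C, then exposed to compound or DMSO for 1 hr at 37 C, 5% CO2. m-MPI dye added, then CellTiter-Glo for 30 min at room temperature; viability read as ATP luminescence.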

[5] = qHTS assay to test for compound auto fluorescence at 590 nm (red) in HepG2 cells (AID 720674); conditions: HepG2 autofluorescence, red 540/590 nm, 1 h; series mostly up to 46 µM
In short: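 We screened compounds on adherent HepG2 cells, incubating them for an hour at 37 C in 5% CO2 before reading emission at 590 nm under 540 nm excitation; values reflect equivalence to Rose Bengal sodium fluorescence.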

[6] = qHTS assay to test for compound auto fluorescence at 535 nm (green) in HepG2 cells (AID 720675); conditions: green autofluorescence 485/535 nm, 1 h; series mostly up to 46 µM
[7] = qHTS assay to test for compound auto fluorescence at 590 nm (red) in HEK293 cells (AID 720679); conditions: red autofluorescence 540/590 nm; series mostly up to 46 µM
In short: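 Using HEK293 cells at 2,000 per well, the screen added 23 nL of each compound after cell attachment and incubated overnight (37C, 5% CO2). The plate reader then captured red-label fluorescence, Ex/Em 540/590nm.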

[8] = qHTS assay to test for compound auto fluorescence at 460 nm (blue) in HEK293 cells (AID 720678); conditions: blue autofluorescence 405/460 nm; series mostly up to 46 µM
In short: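 Measured: blue fluorescence (Ex 405/Em 460 nm) of compound-treated HEK293 cells, incubated overnight at 37C with 5% CO2 and scaled to triamterene equivalents.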

[9] = qHTS assay for small molecule agonists of the p53 signaling pathway - cell viability (AID 651633; calls by dose curve; note: nearly all actives have a fitted effect of over 30% in size); conditions: p53RE-bla HCT-116 viability, ATP luminescence, 16 h; series mostly up to 83.3 µM
In short: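 Viability counter-read: CellTiter-Glo luminescence (30 min, room temperature) in the same p53RE-bla plates. These plates had been exposed to compounds for 16 h at 37 C.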

[10] = qHTS assay for small molecule disruptors of the mitochondrial membrane potential (AID 720635); conditions: HepG2 mitochondrial membrane potential, Mito-MPS dye ratio; series mostly up to 83.2 µM
In short: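 Mitochondrial membrane potential tracked with Mito-MPS dye, red aggregates (ex 540/em 590 nm) against green monomers (ex 490/em 535 nm). Compound treatment 1 hr at 37C, dye 30 min in HepG2.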

Measured: Potency

CC[N+](C)(C)c1cccc(O)c1
inactive: [1] | [2] | [3] | [4] | [5] | [6] | [7]

NC(=O)c1ccc([N+](=O)[O-])cc1
inactive: [1] | [3] | [4] | [5] | [6] | [8] | [7]

Nc1ccccc1S(=O)(=O)O
inactive: [1] | [9] | [3] | [4] | [5] | [6] | [8] | [7]

C[C@](N)(Cc1ccc(O)cc1)C(=O)O
inactive: [1] | [3] | [4] | [10] | [5] | [6] | [8] | [7]

O=C(O)c1ccccc1OP(=O)(O)O
inactive: [2] | [9] | [3] | [4] | [10] | [5] | [6] | [8] | [7]

Nc1cc(=O)[nH]c(N)n1
inactive: [1] | [9] | [3] | [4] | [10] | [5] | [6] | [8] | [7]

NC(=O)Nc1ccccc1
inactive: [2] | [9] | [3] | [4] | [10] | [5] | [6] | [8] | [7]

CCN(Cc1ccncc1)C(=O)C(CO)c1ccccc1 (stereo not drawn)
inactive: [1] | [9] | [3] | [4] | [10] | [5] | [6] | [7]

CCCCCCCCCCCCN(CCCCCCCCCCCC)CCCCCCCCCCCC
inactive: [1] | [2] | [3] | [4] | [5] | [6] | [8] | [7]

CN1CC(=O)NC1=N
inactive: [1] | [9] | [3] | [4] | [10] | [5] | [6] | [8] | [7]

CCOC(=O)Nc1ccc(NCc2ccc(F)cc2)nc1N
inactive: [2] | [9] | [3] | [4] | [10] | [5] | [6] | [7]

CCN(CC)CCOCCOC(=O)C1(c2ccccc2)CCCC1
inactive: [2] | [9] | [3] | [4] | [5] | [6] | [8] | [7]
